High-throughput results deposited in PubChem BioAssay by Columbia University Molecular Screening Center.
Insulin prom inh = inhibitors of insulin promoter-driven GFP, primary screen, imaging, TRM-6 cells (human fetal islet line), eGFP reporter, cell count; reporter expression induced with tamoxifen; inhibition, % at 2 µM; actives 0.9% (n = 130,000); AID 1273, 2008;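 active = inhibition above the mean plus 3 SD, with well images judged a real hit on visual review, cut at about 60% in these data, passing the limit was not always enough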
NFkB transloc pot = enhancers of NFkB p65 translocation in HUVEC – imaging, IL-1B stimulus, high-content imaging, primary screen; activation, % at 2 µM; HUVEC IL-1B NFkB p65 nuclear translocation imaging; actives 0.3% (n = 94,000); AID 819, 2007;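 active = activation above 40%, about the mean plus 3 SD, also judged a hit on visual image review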;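 also: percent activation is computed from the nuclear over cytoplasmic p65 intensity ratio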
HUVEC tox IL1B = cytotoxicity in IL-1B stimulated HUVEC, primary screen, cytotoxicity control for IL-1B NFkB translocation project, imaging, Hoechst nuclear count, IL-1B stimulus; HUVEC cell count loss; cell count reduction, % at 2 µM; actives 0.41% (n = 94,000);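 active = cell count reduction more than 3 SD above the screen-wide mean, cut at about 70% in these data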
IL1B NFkB inh = inhibitors of IL-1B driven NFkB p65 nuclear import, primary screen, imaging, HUVEC, IL-1B stimulus, high-content imaging; HUVEC IL-1B NFkB p65 nuclear translocation imaging; inhibition, % at 2 µM; actives 0.43% (n = 94,000);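 active = inhibition above about 30% together with a positive call from visual inspection of the well image, limit read from the data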;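 also: nuclear over cytoplasmic p65 intensity ratio measured by imaging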
Hits are given with their value; . = inactive; / = not tested or not shown. The list is not random: actives were taken first. Their share in the collection is about 1.3%.

SMILES | Insulin prom inh | NFkB transloc pot | HUVEC tox IL1B | IL1B NFkB inh
COc1ccc(CCNCc2ccccn2)cc1OC | . | . | . | 36
O=C(Nc1nc(-c2ccccc2)c(-c2ccccc2)s1)c1ccc(S(=O)(=O)N(CCCl)CCCl)cc1 | . | / | / | /
O=C(COc1ccc(Cl)cc1)N1CCN(Cc2ccccc2)CC1 | / | 43 | . | .
Brc1ccc2c(c1)C(OC1CN3CCC1CC3)c1ccccc1CS2 (configuration not stated) | . | / | / | /
CCC12C=CCN3CCC4(c5cc(Br)c(OC)cc5N(C)C4C(O)(C(=O)OC)C1OC(C)=O)C32 (configuration not stated) | / | 40 | . | .
CC(C)CCn1c(=O)c(C(=O)Nc2ccccc2S(N)(=O)=O)c(O)c2ccccc21 | . | . | . | 39
CCCNC(=O)c1c(N)n(CC2CCCO2)c2nc3ccccc3nc12 (configuration not stated) | / | . | . | .
CC(=NCCN1CCCCC1)c1c(O)n(-c2ccc(Cl)cc2)c(=O)[nH]c1=O | . | . | . | .
O=c1c2ccccc2nc(-c2ccco2)n1-c1ccccn1 | . | . | . | .
O=C(CNS(=O)(=O)c1ccc(Br)s1)N1CCC2(CC1)OCCO2 | . | 43 | . | .
CC(C)(C)c1ccc(O)c(CN2CCN(c3ccccc3)CC2)c1 | 82 | . | . | .
CC1CN(CCc2ccccc2)CC(C)O1 (configuration not stated) | 70 | . | . | .
CC(C)Oc1ccc(C2(C#N)CC[N+](C)(C)CC2)cc1 | . | / | / | /
O=c1c2ccccc2nc(-c2ccco2)n1-c1cccnc1 | . | . | 84 | .
CC(C)NS(=O)(=O)c1ccc(OCC(=O)N2CCN(Cc3ccccc3)CC2)cc1 | . | . | . | .
c1ccc2c3c(ccc2c1)OCC1CONC31 (configuration not stated) | . | / | / | /
CC1=C(C(=O)N2CCC3(CC2)OCCO3)C2(CCC(C)CC2)OC1=O (configuration not stated) | 73 | . | . | .
CCCNS(=O)(=O)c1ccc(OCC(=O)N2CCN(C)CC2)cc1 | . | . | 88 | .
Cc1cccc(CN2CCCC(C(=O)c3ccc4c(c3)OCO4)C2)n1 (configuration not stated) | . | / | / | /
CN1C(=O)c2ccccc2Sc2ccc(C(=O)N3CCC4(CC3)OCCO4)cc21 | . | 157 | . | .
Clc1ccccc1CN1CCN(c2ccccc2)CC1 | . | / | / | /
CCN(CC)CCN=Cc1c(O)n(CCC2=CCCCC2)c(=O)[nH]c1=O | . | . | 89 | .
CC(C)OCCCNC(=O)c1c(N)n(CC2CCCO2)c2nc3ccccc3nc12 (configuration not stated) | . | . | 90 | 97
O=C(Nc1ccccc1)OC1CN=C(N[N+](=O)[O-])NC1 (configuration not stated) | . | / | / | /
CCCCCc1cc(O)c2c3c(c(=O)oc2c1)CN(C)CC3 | . | / | / | /
CC(=O)Nc1ccccc1OP1(=O)COc2ccccc2OC1 | 77 | . | . | .
CCCCn1c(=O)c(C(=O)Nc2cnccn2)c(O)c2ccccc21 | . | . | . | .
CS(=O)(=O)N1CCN(C(=N)N[N+](=O)[O-])CC1 | . | / | / | /
O=C(c1ccc(CNS(=O)(=O)c2ccc(Br)cc2)cc1)N1CCC2(CC1)OCCO2 | . | / | / | /
O=C1CC(C(=O)N2CCC3(CC2)OCCO3)CN1CCc1ccccc1 (configuration not stated) | 80 | . | . | .
